Assay results taken from PubChem BioAssay AID1159580 (chemical genetic matrix, 2015).
Hit rate of the full screen: of about 5,500 compounds, about 2,000 (36%) were called active. Inconclusive results (about 18%) are left out. Some of the results follow. A number with no mark means an inactive call. Rule as the data show it: active = normalized growth mostly below about 0.91 (no sharp cut-off); inconclusive = no clear call, values can overlap the other calls; inactive = mostly above about 0.92.

Experiment: chemical genetic growth profiling, strain panel (AID 1159580);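 also: tested at 20 µM; growth read once vehicle control cultures reached saturation at 30 °C; 1 = growth at the plate median or of vehicle wells; lower values mean less growth of the strain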
Conditions: S. cerevisiae deletion strains, growth OD

Question: With `O=C(O)c1ccccc1` as the compound, how does the normalized growth (locus YAL021C, strain ccr4, active compounds read low) read?
Answer: Its normalized growth is 0.97.

Question: What about the normalized growth (locus YAL026C, strain drs2, active compounds read low) of the same compound?
Answer: Its normalized growth is 0.962.

Question: And the normalized growth (locus YAL030W, strain snc1, active compounds read low)?
Answer: Its normalized growth is 0.977.

Question: And the normalized growth (locus YBL061C, strain skt5, active compounds read low)?
Answer: The normalized growth was 0.975.

Question: And the normalized growth (locus YBR009C, strain hhf1, active compounds read low)?
Answer: The normalized growth was 0.981.

Question: And the normalized growth (locus YBR023C, strain chs3, active compounds read low)?
Answer: The normalized growth was 0.981.

Question: What about the normalized growth (locus YBR171W, strain sec66, active compounds read low) of the same compound?
Answer: The normalized growth was 0.957.

Question: What about the normalized growth (locus YBR231C, strain swc5, active compounds read low) of the same compound?
Answer: The normalized growth was 0.974.

Question: What about the normalized growth (locus YBR279W, strain paf1, active compounds read low) of the same compound?
Answer: The normalized growth was 0.981.

Question: What about the normalized growth (locus YCL011C, strain gbp2, active compounds read low) of the same compound?
Answer: The normalized growth was 0.954.

Question: What about the normalized growth (locus YCL016C, strain dcc1, active compounds read low) of the same compound?
Answer: Its normalized growth is 0.962.

Question: And the normalized growth (locus YCL061C, strain MRC1, active compounds read low)?
Answer: The normalized growth was 0.966.

Question: And the normalized growth (locus YCL069W, strain vba3, active compounds read low)?
Answer: Its normalized growth is 0.986.

Question: What about the normalized growth (locus YCR088W, strain abp1, active compounds read low) of the same compound?
Answer: The normalized growth was 0.996.

Question: And the normalized growth (locus YDL005C, strain med2, active compounds read low)?
Answer: Its normalized growth is 0.973.

Question: What about the normalized growth (locus YDL040C, strain nat1, active compounds read low) of the same compound?
Answer: Its normalized growth is 0.994.

Question: And the normalized growth (locus YDR001C, strain nth1, active compounds read low)?
Answer: The normalized growth was 0.973.

Question: And the normalized growth (locus YDR069C, strain doa4, active compounds read low)?
Answer: Its normalized growth is 0.958.

Question: What about the normalized growth (locus YDR137W, strain rgp1, active compounds read low) of the same compound?
Answer: Its normalized growth is 0.975.

Question: And the normalized growth (locus YDR159W, strain sac3, active compounds read low)?
Answer: Its normalized growth is 0.966.

Question: And the normalized growth (locus YDR195W, strain ref2)?
Answer: The normalized growth was 1.02.

Question: And the normalized growth (locus YDR297W, strain sur2, active compounds read low)?
Answer: Its normalized growth is 0.979.

Question: And the normalized growth (locus YDR334W, strain swr1, active compounds read low)?
Answer: The normalized growth was 0.911.

Question: What about the normalized growth (locus YDR335W, strain msn5, active compounds read low) of the same compound?
Answer: Its normalized growth is 0.976.

Question: What about the normalized growth (locus YDR392W, strain spt3, active compounds read low) of the same compound?
Answer: Its normalized growth is 0.962.

Question: And the normalized growth (locus YEL003W, strain gim4, active compounds read low)?
Answer: The normalized growth was 0.988.

Question: And the normalized growth (locus YEL037C, strain rad23, active compounds read low)?
Answer: The normalized growth was 0.988.

Question: What about the normalized growth (locus YEL061C, strain CIN8 (second series), active compounds read low) of the same compound?
Answer: The normalized growth was 0.971.

Question: And the normalized growth (locus YER015W, strain faa2, active compounds read low)?
Answer: The normalized growth was 0.987.

Question: And the normalized growth (locus YER016W, strain bim1, active compounds read low)?
Answer: Its normalized growth is 0.983.

Question: And the normalized growth (locus YER111C, strain swi4, active compounds read low)?
Answer: The normalized growth was 0.971.

Question: What about the normalized growth (locus YER155C, strain BEM2 (second series), active compounds read low) of the same compound?
Answer: Its normalized growth is 0.962.

Question: And the normalized growth (locus YFR010W, strain ubp6, active compounds read low)?
Answer: Its normalized growth is 0.958.

Question: What about the normalized growth (locus YGL167C, strain pmr1, active compounds read low) of the same compound?
Answer: Its normalized growth is 0.956.

Question: And the normalized growth (locus YGL173C, strain kem1, active compounds read low)?
Answer: Its normalized growth is 0.956.

Question: And the normalized growth (locus YGL227W, strain vid30, active compounds read low)?
Answer: The normalized growth was 0.97.

Question: What about the normalized growth (locus YGL240W, strain doc1, active compounds read low) of the same compound?
Answer: Its normalized growth is 0.959.

Question: What about the normalized growth (locus YGL253W, strain hxk2, active compounds read low) of the same compound?
Answer: Its normalized growth is 0.965.

Question: And the normalized growth (locus YHR013C, strain ard1, active compounds read low)?
Answer: The normalized growth was 0.962.

Question: What about the normalized growth (locus YHR027C, strain rpn1, active compounds read low) of the same compound?
Answer: Its normalized growth is 0.944.

Question: And the normalized growth (locus YHR030C, strain SLT2, active compounds read low)?
Answer: Its normalized growth is 0.894.

Question: What about the normalized growth (locus YHR079C, strain IRE1, active compounds read low) of the same compound?
Answer: The normalized growth was 0.891.

Question: And the normalized growth (locus YHR142W, strain chs7, active compounds read low)?
Answer: The normalized growth was 0.928.

Question: And the normalized growth (locus YJL092W, strain hpr5, active compounds read low)?
Answer: Its normalized growth is 0.966.

Question: And the normalized growth (locus YJL095W, strain BCK1 (second series), active compounds read low)?
Answer: The normalized growth was 0.989.

Question: What about the normalized growth (locus YJL095W, strain BCK1, active compounds read low) of the same compound?
Answer: The normalized growth was 0.893.

Question: And the normalized growth (locus YJL115W, strain asf1, active compounds read low)?
Answer: The normalized growth was 0.945.

Question: And the normalized growth (locus YJL129C, strain trk1, active compounds read low)?
Answer: The normalized growth was 0.987.

Question: And the normalized growth (locus YJL154C, strain vps35, active compounds read low)?
Answer: Its normalized growth is 0.975.

Question: And the normalized growth (locus YJL164C, strain tpk1, active compounds read low)?
Answer: Its normalized growth is 1.

Question: What about the normalized growth (locus YJL166W, strain qcr8, active compounds read low) of the same compound?
Answer: The normalized growth was 0.969.

Question: And the normalized growth (locus YJL187C, strain SWE1, active compounds read low)?
Answer: Its normalized growth is 0.982.

Question: And the normalized growth (locus YJR066W, strain TOR1, active compounds read low)?
Answer: The normalized growth was 0.863.

Question: And the normalized growth (locus YKL160W, strain elf1, active compounds read low)?
Answer: Its normalized growth is 0.965.

Question: And the normalized growth (locus YKR026C, strain gcn3, active compounds read low)?
Answer: The normalized growth was 0.978.

Question: And the normalized growth (locus YLL001W, strain dnm1, active compounds read low)?
Answer: The normalized growth was 0.948.

Question: What about the normalized growth (locus YLL026W, active compounds read low) of the same compound?
Answer: Its normalized growth is 0.982.

Question: And the normalized growth (locus YLL041C, strain sdh2, active compounds read low)?
Answer: The normalized growth was 0.966.

Question: What about the normalized growth (locus YLR027C, strain aat2, active compounds read low) of the same compound?
Answer: Its normalized growth is 0.967.

Question: And the normalized growth (locus YLR113W, strain HOG1, active compounds read low)?
Answer: Its normalized growth is 0.78 (active).

Question: And the normalized growth (locus YLR221C, strain rsa3, active compounds read low)?
Answer: Its normalized growth is 0.927.

Question: What about the normalized growth (locus YLR258W, strain gsy2, active compounds read low) of the same compound?
Answer: The normalized growth was 0.989.

Question: What about the normalized growth (locus YLR262C, strain YPT6 (second series), active compounds read low) of the same compound?
Answer: The normalized growth was 0.998.

Question: What about the normalized growth (locus YLR320W, strain mms22, active compounds read low) of the same compound?
Answer: The normalized growth was 0.943.

Question: And the normalized growth (locus YLR342W, strain FKS1, active compounds read low)?
Answer: The normalized growth was 0.972.

Question: What about the normalized growth (locus YLR357W, strain rsc2, active compounds read low) of the same compound?
Answer: The normalized growth was 0.969.

Question: And the normalized growth (locus YLR370C, strain arc18, active compounds read low)?
Answer: Its normalized growth is 0.949.

Question: What about the normalized growth (locus YLR384C, strain iki3, active compounds read low) of the same compound?
Answer: Its normalized growth is 0.958.

Question: And the normalized growth (locus YML120C, strain ndi1, active compounds read low)?
Answer: The normalized growth was 0.948.

Question: What about the normalized growth (locus YMR058W, strain fet3, active compounds read low) of the same compound?
Answer: The normalized growth was 0.951.

Question: And the normalized growth (locus YMR125W, strain sto1, active compounds read low)?
Answer: Its normalized growth is 0.98.

Question: And the normalized growth (locus YMR129W, active compounds read low)?
Answer: Its normalized growth is 0.988.

Question: And the normalized growth (locus YMR205C, strain PFK2, active compounds read low)?
Answer: The normalized growth was 0.967.

Question: What about the normalized growth (locus YMR231W, strain pep5, active compounds read low) of the same compound?
Answer: The normalized growth was 0.987.

Question: And the normalized growth (locus YNL071W, strain lat1, active compounds read low)?
Answer: The normalized growth was 0.988.

Question: And the normalized growth (locus YNL183C, strain NPR1, active compounds read low)?
Answer: The normalized growth was 0.84.

Question: And the normalized growth (locus YNL209W, strain ssb2, active compounds read low)?
Answer: The normalized growth was 0.975.

Question: And the normalized growth (locus YNL248C, strain rpa49, active compounds read low)?
Answer: The normalized growth was 0.966.

Question: What about the normalized growth (locus YNL322C, strain KRE1 (second series), active compounds read low) of the same compound?
Answer: Its normalized growth is 0.933.

Question: And the normalized growth (locus YNR049C, strain mso1, active compounds read low)?
Answer: Its normalized growth is 0.955.

Question: What about the normalized growth (locus YOR001W, strain rrp6, active compounds read low) of the same compound?
Answer: Its normalized growth is 0.965.

Question: What about the normalized growth (locus YOR070C, strain gyp1, active compounds read low) of the same compound?
Answer: Its normalized growth is 0.985.

Question: And the normalized growth (locus YOR080W, strain dia2, active compounds read low)?
Answer: The normalized growth was 0.963.

Question: What about the normalized growth (locus YOR083W, strain WHI5, active compounds read low) of the same compound?
Answer: The normalized growth was 0.961.

Question: And the normalized growth (locus YOR106W, strain vam3, active compounds read low)?
Answer: The normalized growth was 0.923.

Question: What about the normalized growth (locus YOR231W, strain MKK1, active compounds read low) of the same compound?
Answer: The normalized growth was 0.86 (active).

Question: What about the normalized growth (locus YOR265W, strain rbl2, active compounds read low) of the same compound?
Answer: Its normalized growth is 0.981.

Question: And the normalized growth (locus YOR270C, strain vph1, active compounds read low)?
Answer: Its normalized growth is 0.98.

Question: And the normalized growth (locus YOR290C, strain snf2, active compounds read low)?
Answer: The normalized growth was 0.907.

Question: And the normalized growth (locus YPL051W, strain arl3, active compounds read low)?
Answer: The normalized growth was 0.989.

Question: And the normalized growth (locus YPL078C, strain atp4, active compounds read low)?
Answer: Its normalized growth is 0.974.

Question: What about the normalized growth (locus YPL106C, strain sse1, active compounds read low) of the same compound?
Answer: The normalized growth was 0.962.

Question: What about the normalized growth (locus YPL240C, strain hsp82, active compounds read low) of the same compound?
Answer: Its normalized growth is 0.996.

Question: What about the normalized growth (locus YPL256C, strain CLN2, active compounds read low) of the same compound?
Answer: The normalized growth was 0.855.
